Experimental data reported in PubChem BioAssay AID493221 (Johns Hopkins Ion Channel Center, 2011).
Out of some 2,400 compounds screened, about 1,700 (71%) were called active.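 How the source made its calls: active means choline transporter activity left, mean of duplicates at 10 µM, below buffer-only control mean minus 3 SD; inactive means the rest.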 The set was probably picked from earlier hits. A selection follows.

Each molecule was assayed against High affinity choline transporter 1 (Homo sapiens) (UniProt Q9GZV3) (assay: human choline transporter blockers – cell-based, membrane potential dye, duplicate, confirmation (AID 493221)). Details: CHT-expressing cells, at 10 µM, LV-to-AA substituted CHT, HEK293 cells.
Chain of High affinity choline transporter 1 (Homo sapiens) (Q9GZV3 whole entry, looked up): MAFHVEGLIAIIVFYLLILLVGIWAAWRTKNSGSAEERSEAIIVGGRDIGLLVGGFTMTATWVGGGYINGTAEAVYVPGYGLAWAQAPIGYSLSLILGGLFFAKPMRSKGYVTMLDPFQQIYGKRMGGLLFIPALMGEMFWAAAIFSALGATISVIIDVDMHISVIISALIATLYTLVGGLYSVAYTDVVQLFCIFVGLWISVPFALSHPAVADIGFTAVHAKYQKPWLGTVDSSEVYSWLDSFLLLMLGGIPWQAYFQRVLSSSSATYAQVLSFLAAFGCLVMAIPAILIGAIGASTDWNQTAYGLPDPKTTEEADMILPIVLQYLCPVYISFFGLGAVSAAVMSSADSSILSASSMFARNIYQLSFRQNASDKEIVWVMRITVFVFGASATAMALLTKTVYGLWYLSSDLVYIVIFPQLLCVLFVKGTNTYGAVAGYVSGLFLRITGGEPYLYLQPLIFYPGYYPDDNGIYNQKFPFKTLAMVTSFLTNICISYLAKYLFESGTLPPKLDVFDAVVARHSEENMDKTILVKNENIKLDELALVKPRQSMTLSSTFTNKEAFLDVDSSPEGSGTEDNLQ

Question: `C/C(=N\Nc1nc2ccccc2[nH]1)c1cccs1` was tested. Which CHT activity remaining % of control (hits give low values) did it give?
Answer: 19.1% (active)

Question: With `CCCn1c2ccccc2c2cnn(CC(=O)NCCCN3CCCCC3CC)c(=O)c21` (configuration not stated) as the molecule, how does the CHT activity remaining % of control (hits give low values) read?
Answer: 36.8% (active)

Question: Which CHT activity remaining % of control (hits give low values) does the source give for `CC1CCCC(NC(=O)c2cccc(N3CCCC3=O)c2)C1C` (configuration not stated) here?
Answer: 45.1% (active)

Question: For `Cc1oc2c(F)c(F)c(F)c(F)c2c1S(=O)(=O)Nc1cccc(C(F)(F)F)c1`, which CHT activity remaining % of control (hits give low values) is on record?
Answer: 57.3% (active)

Question: Which CHT activity remaining % of control (hits give low values) does the source give for `COC(=O)c1ccccc1NC(=O)Cn1nc(C(F)(F)F)c2c1CCC2` here?
Answer: inactive

Question: With `COC(=O)C(C(=O)Nc1cccc(Cl)c1C)C1CCCC1` (configuration not stated) as the molecule, how does the CHT activity remaining % of control (hits give low values) read?
Answer: inactive

Question: With `CCN(CC)CCC(c1ccc2c(c1)OCO2)c1c(OC)cc(OC)c2c(-c3ccccc3)cc(=O)oc12` (configuration not stated) as the molecule, how does the CHT activity remaining % of control (hits give low values) read?
Answer: 70.5% (active)

Question: `O=C(O)c1ccc(/C=C2\SC(=S)N(NC(=O)c3ccc(Br)cc3)C2=O)cc1` was tested. Which CHT activity remaining % of control (hits give low values) did it give?
Answer: 41.7% (active)

Question: `CCN(Cc1ccccc1)S(=O)(=O)c1cc(C(=O)O)ccc1OC` was tested. Which CHT activity remaining % of control (hits give low values) did it give?
Answer: 58.7% (active)

Question: `Cc1nn(CC(=O)NCC2CCCO2)c(=O)c2cc3ccccc3n12` (configuration not stated) was tested. Which CHT activity remaining % of control (hits give low values) did it give?
Answer: inactive

Question: How did the CHT activity remaining % of control (hits give low values) turn out when `O=C(Nc1ccc(F)c(Cl)c1)C1CCN(S(=O)(=O)c2cccnc2)CC1` was run?
Answer: 38.1% (active)

Question: For `Nc1cc(N2CCCCCC2)c2nonc2c1[N+](=O)[O-]`, which CHT activity remaining % of control (hits give low values) is on record?
Answer: 68.5% (active)

Question: With `CC(C(=O)NC1CCS(=O)(=O)C1)N1C(=O)/C(=C/c2ccc(Cl)cc2)SC1=S` (configuration not stated) as the molecule, how does the CHT activity remaining % of control (hits give low values) read?
Answer: 69.7% (active)

Question: `C/C(=N\N=C(N)N)c1ccc(Cl)cc1` was tested. Which CHT activity remaining % of control (hits give low values) did it give?
Answer: 12.2% (active)

Question: With `COc1ccc(C(CNC(=O)c2cccc(NS(=O)(=O)c3ccc(C)c(F)c3)c2)N2CCCC2)cc1` (configuration not stated) as the molecule, how does the CHT activity remaining % of control (hits give low values) read?
Answer: 38.4% (active)

Question: For `CC1CN(S(=O)(=O)c2ccc(C(=O)NN3CCN(C)CC3)cc2)CC(C)O1` (configuration not stated), which CHT activity remaining % of control (hits give low values) is on record?
Answer: inactive

Question: How did the CHT activity remaining % of control (hits give low values) turn out when `Oc1c(Cl)cc(Cl)c(Cl)c1Cc1c(O)c(Cl)cc(Cl)c1Cl` was run?
Answer: 10.1% (active)

Question: For `COc1cccc(-c2nn(-c3ccccc3)cc2/C=C(\C#N)C(=O)NCCCn2ccnc2)c1`, which CHT activity remaining % of control (hits give low values) is on record?
Answer: 28.8% (active)

Question: `COc1nc(OC)nc(N(C)CCO)n1` was tested. Which CHT activity remaining % of control (hits give low values) did it give?
Answer: inactive

Question: With `CC1CCN(CCCNC(=O)CN2C(=O)CSc3ccc(S(=O)(=O)N4CCCCC4)cc32)CC1` as the molecule, how does the CHT activity remaining % of control (hits give low values) read?
Answer: 53.6% (active)

Question: With `CCOc1ccccc1Nc1ccc2nonc2c1[N+](=O)[O-]` as the molecule, how does the CHT activity remaining % of control (hits give low values) read?
Answer: 33.1% (active)

Question: `O=c1c2ccccc2nnn1CSc1nc2sc3c(c2c(=O)n1CC1CCCO1)CCC3` (configuration not stated) was tested. Which CHT activity remaining % of control (hits give low values) did it give?
Answer: 24% (active)

Question: How did the CHT activity remaining % of control (hits give low values) turn out when `COc1cc2ccccc2cc1C(=O)Nc1ccc(S(=O)(=O)Nc2cc(C)on2)cc1` was run?
Answer: 49.4% (active)

Question: How did the CHT activity remaining % of control (hits give low values) turn out when `CCCCn1c(SCC(=O)NCC2CCCO2)nc2ccc(N3CCOCC3)cc2c1=O` (configuration not stated) was run?
Answer: inactive

Question: Which CHT activity remaining % of control (hits give low values) does the source give for `CCc1ccc2c(c1)C1(NN=C(c3ccccc3)S1)C(=O)N2` (configuration not stated) here?
Answer: 54.3% (active)

Question: How did the CHT activity remaining % of control (hits give low values) turn out when `O=C(Nc1ccn(Cc2ccccc2)n1)c1n[nH]c([N+](=O)[O-])c1Cl` was run?
Answer: 48.6% (active)

Question: With `O=C1c2cccc3cccc(c23)C(=O)N1CCCCCc1n[nH]c(=S)o1` as the molecule, how does the CHT activity remaining % of control (hits give low values) read?
Answer: inactive
